Assay outcomes as filed in PubChem BioAssay.
Shown are actives, neighbours in structure and some others; about 6.7% of the full set was active somewhere.
C diff HTS = blocks growth of Clostridium difficile; growth activity, negative = inhibition, % at 16 µg/mL (by protocol); actives 0.25% (n = 86,000); AID 1259249; Clostridium difficile clinical isolate growth, OD600, 24 h; stronger effect = lower value;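 active = mean growth activity at or below -80% and every replicate also at or below -80%; inconclusive = mean at or below -80% but some replicate above -80%; inactive = mean growth activity above -80%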
Pf Dd2 inh = P. falciparum Dd2 growth inhibition. SYBR Green, 72 h; stronger effect = lower value. activity change, % at 10 µM. actives 2.3% (n = 94,000). AID 1159554; in the data active = activity change below about -80%; inconclusive = no clear call, values can overlap the other calls
T cruzi growth-1 = blocks T. cruzi growth in NIH3T3 culture; inhibition, % at 8.34 µM; T. cruzi beta-gal in NIH3T3, GalScreen luminescence, 90 h; actives 5.9% (n = 77,000);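 active = mean inhibition above about 93%, with at least 55% of replicates each passing it, limit read from the data, passing the limit was not always enough; inconclusive = only one of those two conditions holds; inactive = neither condition holds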
T cruzi growth-2 = blocks T. cruzi growth in NIH3T3 host cells | shares compounds with T cruzi growth-1 | T. cruzi beta-gal in NIH3T3, GalScreen luminescence, 90 h | inhibition, % at 8.35 µM | actives 72% (n = 5,600) | AID 651739;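 active = mean replicate inhibition above about 95% and at least 55% of replicates individually reaching it, limit read from the data; inconclusive = only one of the two criteria is met; inactive = neither criterion is met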
T cruzi growth-3 = blocks T. cruzi growth in NIH3T3 host cells. inhibition, % at 2.09 µM. actives 21% (n = 5,600). shares compounds with T cruzi growth-1. T. cruzi beta-gal in NIH3T3, GalScreen luminescence, 90 h;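 active = mean inhibition above about 95%, with at least 55% of replicates also reaching it, limit read from the data; inconclusive = meets just one of the two conditions; inactive = meets neither condition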
3T3 cytotox = kills mouse NIH/3T3 fibroblasts | shares compounds with T cruzi growth-1 | NIH/3T3 viability, CellTiter-Glo ATP luminescence, 90 h | cytotoxicity (signal decrease), % at 8.35 µM | actives 14% (n = 5,600) | AID 651742;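 active = mean signal decrease across replicates above about 35% based on untreated-well scatter, with enough replicates individually passing, limit read from the data; inconclusive = no rule stated though some were filed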
3T3 cytotox 2 = NIH/3T3 (mouse) viability loss; shares compounds with T cruzi growth-1; NIH/3T3 viability, CellTiter-Glo ATP luminescence, 90 h; inhibition, % at 24.9 µM; actives 56% (n = 5,600); AID 651744;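 active = mean loss of cell viability signal at or above a set limit, and enough replicates individually reaching it; inconclusive = meets only the mean limit or only the replicate share; inactive = meets neither condition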
Large screens that a line does not name were inactive (follow-up assays come after a bar, where shown); ! = not active in a repeat.

C[C@@H]1CCCCO[C@@H](CN(C)Cc2ccncc2)[C@@H](C)CN([C@H](C)CO)C(=O)c2cc(NC(=O)CCCCCC(=O)Nc3ccccc3N)ccc2O1	none (no result: T cruzi growth-1)
CCCN(C)C[C@H]1OCCCC[C@H](C)Oc2ccc(NS(=O)(=O)c3cccs3)cc2C(=O)N([C@@H](C)CO)C[C@H]1C	none (no result: T cruzi growth-1)
COc1ccc2c3c([nH]c2c1)[C@H](CO)N(C(=O)Cc1ccccc1)CC31CCN(C)CC1	none (no result: T cruzi growth-1)
C[C@@H]1CN([C@@H](C)CO)S(=O)(=O)c2ccc(C#CCN(C)C)cc2O[C@H]1CN(C)Cc1ccccc1	T cruzi growth-1 108.9 | T cruzi growth-2 105.0 | T cruzi growth-3 97.8 | 3T3 cytotox inactive | 3T3 cytotox 2 104.3
C[C@@H]1CN([C@@H](C)CO)S(=O)(=O)c2ccc(-c3ccccc3)cc2O[C@@H]1CN(C)Cc1ccncc1	none (no result: C diff HTS)
C[C@@H]1CCCCO[C@H](CN(C)C(=O)NC2CCCCC2)[C@@H](C)CN([C@H](C)CO)C(=O)c2cc(NS(=O)(=O)c3ccccc3)ccc2O1	none
C[C@@H]1CCCCO[C@H](CN(C)S(C)(=O)=O)[C@@H](C)CN([C@H](C)CO)C(=O)c2cc(NS(C)(=O)=O)ccc2O1	none
N#C[C@@H]1[C@H](c2ccccc2C2=CCCCC2)[C@H](CO)N1S(=O)(=O)c1cccc(F)c1	none (no result: T cruzi growth-1)
C[C@H](CO)N1C[C@H](C)[C@H](CN(C)S(=O)(=O)c2ccccc2)Oc2ncc(C#Cc3ccccc3F)cc2C1=O	T cruzi growth-1 113 | T cruzi growth-2 104 | T cruzi growth-3 inactive | 3T3 cytotox inactive | 3T3 cytotox 2 55
C[C@@H]1CN([C@H](C)CO)S(=O)(=O)c2ccc(C#CC3CC3)cc2O[C@@H]1CN(C)CC1CC1	none (no result: C diff HTS)
COc1ccc(S(=O)(=O)N2CC[C@@H]3[C@H](CO)Nc4ccc(-c5ccc(C#N)cc5)cc4[C@@H]32)cc1	T cruzi growth-1 109 | T cruzi growth-2 101 | T cruzi growth-3 103 | 3T3 cytotox 42 | 3T3 cytotox 2 49
COc1ccc(-c2ccc([C@@H]3[C@H]4CN(C(=O)C5CCCC5)CC(=O)N4[C@H]3CO)cc2)cc1	none (no result: T cruzi growth-1)
N#C[C@@H]1[C@@H](c2ccc(C#Cc3ccccc3F)cc2)[C@@H](CO)N1C(=O)C1CC1	none
C[C@@H]1CCCCO[C@H](CN(C)C(=O)NC2CCCCC2)[C@H](C)CN([C@@H](C)CO)C(=O)c2cc(NS(=O)(=O)c3ccccc3)ccc2O1	T cruzi growth-1 102.1 | T cruzi growth-2 104.2 | T cruzi growth-3 inactive | 3T3 cytotox inactive | 3T3 cytotox 2 inactive
O=C(C[C@H]1CC[C@H]2[C@@H](COC[C@@H](O)CN2S(=O)(=O)c2ccc(F)cc2)O1)NCc1ccc(Cl)c(Cl)c1	none
C[C@@H]1CN([C@H](C)CO)S(=O)(=O)c2ccc(C#CC3CC3)cc2O[C@H]1CN(C)CC1CCOCC1	T cruzi growth-1 inconclusive | T cruzi growth-2 101 | T cruzi growth-3 inactive | 3T3 cytotox 50 | 3T3 cytotox 2 91
COc1ccc(NC(=O)N(C)C[C@@H]2OCCCC[C@H](C)Oc3ccc(N(C)C)cc3C(=O)N([C@H](C)CO)C[C@H]2C)cc1	none
C[C@H](CO)N1C[C@H](C)[C@H](CN(C)C(=O)Nc2ccc(C(F)(F)F)cc2)OCCCC[C@H](C)Oc2ccc(NS(=O)(=O)c3ccccc3)cc2C1=O	T cruzi growth-1 inconclusive | T cruzi growth-2 inactive | T cruzi growth-3 103 | 3T3 cytotox inactive | 3T3 cytotox 2 inactive
CCC(=O)Nc1ccc2c(c1)C(=O)N(C)C[C@@H](OC)[C@@H](C)CN(CCc1ccccc1)[C@H](C)CO2	none (no result: C diff HTS)
C[C@H](CO)N1C[C@H](C)[C@@H](CN(C)C(=O)c2ccc3ccn(C)c3c2)OCc2cnnn2CCCC1=O	T cruzi growth-1 117! | T cruzi growth-2 inactive | T cruzi growth-3 inactive | 3T3 cytotox inactive | 3T3 cytotox 2 inactive
CC(C)CC#Cc1ccc2c(c1)O[C@H](CN(C)C(=O)C1CCCCC1)[C@H](C)CN([C@@H](C)CO)S2(=O)=O	T cruzi growth-1 111.9 | T cruzi growth-2 102.1 | T cruzi growth-3 103.3 | 3T3 cytotox inactive | 3T3 cytotox 2 104.4
CC(C)CC#Cc1ccc2c(c1)O[C@H](CN(C)Cc1ccccc1F)[C@@H](C)CN([C@H](C)CO)S2(=O)=O	none (no result: C diff HTS)
C[C@@H]1CN([C@H](C)CO)C(=O)c2cc(C3=CCCCC3)cnc2O[C@@H]1CN(C)C(=O)Cc1cccnc1	none
O=C(Cc1ccccc1)N1C[C@H]2[C@@H](c3ccccc31)[C@@H](CO)N2C(=O)C1CC1	none
C[C@H]1CN([C@@H](C)CO)S(=O)(=O)c2ccc(C#Cc3ccncc3)cc2O[C@@H]1CN(C)C(=O)C1CC1	none (no result: C diff HTS)
CCCNC(=O)N1[C@H](C(=O)N2CCCCC2)[C@@H](CO)[C@@H]2Cn3c(ccc(-c4ccc(F)cc4)c3=O)[C@@H]21	T cruzi growth-1 98 (no result: Pf Dd2 inh) | T cruzi growth-2 inactive | T cruzi growth-3 inactive | 3T3 cytotox inactive | 3T3 cytotox 2 inactive
C[C@@H]1CCCCO[C@H](CN(C)Cc2ccccc2)[C@H](C)CN([C@@H](C)CO)C(=O)c2cc(NC(=O)NC3CCCCC3)ccc2O1	T cruzi growth-1 inconclusive | T cruzi growth-2 100 | T cruzi growth-3 inactive | 3T3 cytotox inactive | 3T3 cytotox 2 100
COc1ccc(C#Cc2ccc3c(c2)[C@@H]2[C@@H](CCN2S(=O)(=O)c2ccccc2C)[C@@H](CO)N3)cc1	T cruzi growth-1 97 | T cruzi growth-2 109 | T cruzi growth-3 inactive | 3T3 cytotox inactive | 3T3 cytotox 2 55
Cc1cc(C(=O)Nc2cccc3c2O[C@H](CN(C)Cc2ccc(Oc4ccccc4)cc2)[C@H](C)CN([C@@H](C)CO)C3=O)n(C)n1	none
Cc1ccc(S(=O)(=O)Nc2ccc3c(c2)C(=O)N([C@H](C)CO)C[C@H](C)[C@H](CN(C)S(=O)(=O)c2ccccc2)OCCCC[C@H](C)O3)cc1	T cruzi growth-1 113 | T cruzi growth-2 113 | T cruzi growth-3 inactive | 3T3 cytotox inactive | 3T3 cytotox 2 inactive
C[C@H]1CN([C@@H](C)CO)C(=O)c2c(c3ccccc3n2C)-c2ccccc2CO[C@@H]1CN(C)S(=O)(=O)c1ccc(C#N)cc1	none (no result: C diff HTS)
COCCNC(=O)C[C@@H]1CC[C@@H]2[C@@H](COc3ccc(NS(=O)(=O)c4ccc(Cl)cc4)cc3C(=O)N2C)O1	none
C[C@@H]1CN([C@H](C)CO)C(=O)c2cc(NC(=O)Nc3ccc(C(F)(F)F)cc3)ccc2O[C@@H](C)CCCCO[C@H]1CN(C)C(=O)Nc1ccc(F)cc1	none
Cc1ccc(S(=O)(=O)N(C)C[C@@H]2OCCCC[C@@H](C)Oc3ccc(NC(=O)CCCCCC(=O)Nc4ccccc4N)cc3C(=O)N([C@H](C)CO)C[C@@H]2C)cc1	none (no result: Pf Dd2 inh, T cruzi growth-1)
